High-throughput results as filed in PubChem BioAssay.
Hits are enriched below; roughly 3.4% of the tested compounds scored in any of these assays.
SIRT5 block: SIRT5 desuccinylase inhibitors, primary screen, biochemical, fluorescence imaging, single point, set 5; NAD-dependent protein deacylase sirtuin-5, mitochondrial (Homo sapiens), Q9NXA8; Purified SirT5, succinyl-peptide AMC, trypsin-coupled fluorescence; inhibition, % at 15 µM; 330,000 compounds, 1.1% hits; AID 652115, 2013; in the data active means inhibition above about 15%
Target sequence (Q9NXA8 whole entry, looked up): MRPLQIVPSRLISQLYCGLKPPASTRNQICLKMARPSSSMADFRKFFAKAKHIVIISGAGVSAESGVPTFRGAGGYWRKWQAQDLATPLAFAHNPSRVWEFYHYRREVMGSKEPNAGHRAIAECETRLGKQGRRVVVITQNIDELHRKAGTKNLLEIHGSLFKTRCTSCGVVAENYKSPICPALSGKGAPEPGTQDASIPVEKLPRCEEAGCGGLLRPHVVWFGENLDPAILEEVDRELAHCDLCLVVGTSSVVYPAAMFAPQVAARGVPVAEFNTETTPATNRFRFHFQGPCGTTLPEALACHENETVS
PAX8 reporter: inhibitors of PAX8-driven TPO luciferase reporter, primary screen, RMG-I cells, single concentration | inhibition, % at 12.6 µM | 360,000 compounds, 1.2% hits | SteadyGlo, 24 h;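 active means mean replicate inhibition at least 60% with every replicate also reaching 60%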;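 further: luciferase light reporting Pax8 driven TPO promoter activity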
LGR2 antag: inhibitors of bursicon-induced LGR2 CRE-luciferase signal, primary screen, cell-based, HEK293, CRE-luciferase reporter, bursicon stimulation; Drosophila bursicon receptor LGR2 (rickets); bursicon-stimulated, 4 h; inhibition, % at 9.99 µM; 380,000 compounds, 0.35% hits;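 active means drop in luminescence signal, shown as inhibition above about 50% in the replicate tests, limit read from the data, passing the limit was not always enough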;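 further: agonist challenge used bursicon conditioned medium at about half maximal strength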
Ecoli rRNA inh: reduced GFP signal of wild-type E. coli, primary screen, bacterial rRNA inhibitor project, GFP/RFP fluorescence, OD600, single point. E. coli WT GFP vs humanized-ribosome RFP mutants, 24 h; hits give low values; DMSO median 0, no signal -100. GFP signal change (wild-type ribosome), % (no concentration beside the values). 350,000 compounds, 1.6% hits. AID 720706, 2013;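 active means significant combined selectivity score with lowered wild-type GFP, culture density cut under 30%, mutant RFP and density less affected; inactive means any of these conditions unmet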
EWS-Fli block: EWS/Fli-driven NR0B1 reporter inhibitors, primary screen, A673 cells, NR0B1 luciferase, luminescence, MLPCN library | viability-normalised | inhibition, % at 12.6 µM | 350,000 compounds, 0.67% hits;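 active means mean inhibition of at least 50% after viability correction, with every replicate also passing that limit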;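 further: firefly luciferase signal divided by Alamar Blue viability fluorescence both relative to DMSO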
PGC1a acetyl inh: inhibitors of PGC1a acetylation signal, primary screen, cell-based, U2OS, AlphaScreen, inhibitor mode; AlphaScreen anti-acetyl-lysine; with virally co-expressed GCN5 acetyltransferase; inhibition, % at 15.6 µM; AID 651687, 2012; 350,000 compounds, 0.17% hits;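 active means every replicate shows inhibition of at least 40%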
Hits are given with their value.

CC(=O)c1cccc(NC(=O)CCC(=O)c2ccc(F)cc2)c1 was read as SIRT5 block inactive, PAX8 reporter inactive, LGR2 antag inactive, Ecoli rRNA inh inactive, EWS-Fli block inactive and PGC1a acetyl inh inactive.
`CC(C)c1cn(CC[C@@H]2CC[C@@H](NC(=O)c3cccc(F)c3)[C@@H](CO)O2)nn1` gave SIRT5 block inactive, PAX8 reporter inactive, LGR2 antag inactive, Ecoli rRNA inh inactive, EWS-Fli block inactive and PGC1a acetyl inh inactive.
CCOCCCNC(=O)/C(C#N)=C/c1cc(OC)c(O)c([N+](=O)[O-])c1 was read as SIRT5 block inactive, PAX8 reporter inactive, LGR2 antag inactive, Ecoli rRNA inh inactive, EWS-Fli block inactive and PGC1a acetyl inh inactive.
For C/C=C/c1ccc2c(c1)O[C@H](CN(C)Cc1cccc(F)c1)[C@H](C)CN([C@@H](C)CO)S2(=O)=O the results were SIRT5 block 19, LGR2 antag inactive, Ecoli rRNA inh inactive, EWS-Fli block inactive and PGC1a acetyl inh inactive.
`CC(C)NC[C@H]1[C@@H](c2ccc(C3=CCCC3)cc2)[C@@H](CO)N1C(=O)CC1CC1` gave SIRT5 block inactive, LGR2 antag inactive, Ecoli rRNA inh inactive and EWS-Fli block inactive.
For CCCc1c(C(=O)N2CCN(c3ccccc3OC)CC2)cnn1-c1ccccc1 the results were SIRT5 block inactive, PAX8 reporter inactive, LGR2 antag inactive, Ecoli rRNA inh inactive, EWS-Fli block inactive and PGC1a acetyl inh inactive.
For Cc1noc(C)c1NC(=O)N(C)C[C@@H]1OCCCC[C@@H](C)Oc2ccc(NC(=O)NC(C)C)cc2C(=O)N([C@@H](C)CO)C[C@H]1C the results were SIRT5 block inactive, PAX8 reporter inactive, LGR2 antag inactive, Ecoli rRNA inh inactive, EWS-Fli block inactive and PGC1a acetyl inh inactive.
`COc1ccccc1CNC(=O)C[C@@H]1CC[C@H]2[C@H](COc3ccc(NC(=O)Nc4ccc(F)c(F)c4)cc3C(=O)N2C)O1` gave SIRT5 block inactive, PAX8 reporter inactive, LGR2 antag inactive, Ecoli rRNA inh inactive, EWS-Fli block inactive and PGC1a acetyl inh inactive.
Screening Cc1cccc(S(=O)(=O)N2CCCCN3[C@H](CO)[C@@H](c4ccc(-c5ccccc5)cc4)[C@H]3C2)c1 returned SIRT5 block 21.6, PAX8 reporter inactive, EWS-Fli block inactive and PGC1a acetyl inh inactive.
COc1ccc(NC(=O)C(Sc2nnc(-c3ccncc3)n2-c2ccccc2C)c2ccccc2)cc1Cl (stereo not given) was read as SIRT5 block inactive, PAX8 reporter 115, LGR2 antag inactive, Ecoli rRNA inh inactive, EWS-Fli block inactive and PGC1a acetyl inh inactive.
For Cc1cc(C)c2c(N)c(C(=O)Nc3ncc(C)s3)sc2n1 the results were PAX8 reporter 104 and PGC1a acetyl inh inactive.
Screening Cc1cccc2c(C(=O)O)cc(-c3cccnc3)nc12 returned SIRT5 block inactive, PAX8 reporter 66, LGR2 antag inactive, Ecoli rRNA inh inactive, EWS-Fli block inactive and PGC1a acetyl inh inactive.
For FC(F)(F)c1cccc(NC(=S)Nc2ccc(Cl)c(Cl)c2)c1 the results were SIRT5 block inactive, PAX8 reporter inactive, LGR2 antag inactive, Ecoli rRNA inh -49, EWS-Fli block inactive and PGC1a acetyl inh inactive.
`CC(OC(=O)/C=C/c1ccccc1)C(=O)Nc1ccc2c(c1)OCCO2` (stereo not given) gave SIRT5 block 19.8, PAX8 reporter inactive, LGR2 antag inactive, Ecoli rRNA inh inactive, EWS-Fli block inactive and PGC1a acetyl inh inactive.
COc1ccc(C)cc1Nc1n[n+](-c2ccccc2)c(-c2c(OC)ccc3ccccc23)s1 was read as PAX8 reporter 84, LGR2 antag inactive, Ecoli rRNA inh inactive and EWS-Fli block inactive.
Screening Cc1ccccc1-c1cnn(-c2cccc([N+](=O)[O-])c2)c1N returned SIRT5 block inactive, PAX8 reporter inactive, LGR2 antag inactive, Ecoli rRNA inh -46, EWS-Fli block inactive and PGC1a acetyl inh inactive.
Screening CCCNC(=O)[C@@H]1[C@@H](CO)[C@@H]2Cn3c(cccc3=O)[C@H]1N2Cc1ccccc1 returned SIRT5 block inactive, LGR2 antag inactive, Ecoli rRNA inh inactive and EWS-Fli block inactive.
Screening CCOc1cccc(/C=C/c2ccc3cccc(O)c3n2)c1OC returned SIRT5 block inactive, PAX8 reporter inactive, LGR2 antag inactive, Ecoli rRNA inh -37, EWS-Fli block inactive and PGC1a acetyl inh inactive.
CSc1nnc(NC(=O)c2nc(S(=O)(=O)Cc3ccccc3F)ncc2Cl)s1 was read as SIRT5 block inactive, PAX8 reporter inactive, LGR2 antag inactive, Ecoli rRNA inh inactive and EWS-Fli block inactive.
`CCOC(=O)c1c(C)[nH]c(C)c1C(=O)COC(=O)c1cc(OC)c(OC)cc1OC` gave SIRT5 block 18.9, PAX8 reporter inactive, LGR2 antag inactive, Ecoli rRNA inh inactive, EWS-Fli block inactive and PGC1a acetyl inh inactive.
CSc1ccccc1NC(=O)Nc1ccc(F)c(Cl)c1 was read as LGR2 antag inactive.
For N=C(N)c1ccc(N=Nc2c(O)ccc3c2[nH]c2ccccc23)cc1 the results were PAX8 reporter inactive, LGR2 antag inactive, Ecoli rRNA inh -30, EWS-Fli block inactive and PGC1a acetyl inh inactive.
O=C(Nc1ccc(N2CCN(C(=O)c3cccs3)CC2)cc1)c1ccc([N+](=O)[O-])o1 was read as SIRT5 block inactive, PAX8 reporter 98, LGR2 antag inactive and Ecoli rRNA inh inactive.
`C[C@H]1CN([C@@H](C)CO)C(=O)CCCn2nncc2CO[C@H]1CN(C)C(=O)Nc1ccc(-c2cccs2)cc1` gave SIRT5 block inactive, PAX8 reporter 66, LGR2 antag inactive, Ecoli rRNA inh inactive and EWS-Fli block inactive.
